According to PubChem BioAssay AID1851 (National Center for Advancing Translational Sciences (NCATS), 2009):
Out of some 16,000 compounds screened, about 5,800 (36%) were called active. About 23% were inconclusive and are not listed. Calls follow the shape of the dose curve; as a rule, active = well fitted curve in the direction sought with a large enough effect; inconclusive = small, poorly fitted or top-dose-only effect, or effect the other way; inactive = no such curve, though single readings can be large or run the other way. This is one part of the list.

What follows are compounds tested against Cytochrome P450 2C19 (Homo sapiens) (UniProt P33261) (assay: Cytochrome panel assay with activity outcomes). Details: recombinant CYP, pro-luciferin dealkylation, luminescence, p450-cyp2c19; series mostly up to 57.1 µM.
Chain of Cytochrome P450 2C19 (Homo sapiens) (P33261 whole entry, looked up): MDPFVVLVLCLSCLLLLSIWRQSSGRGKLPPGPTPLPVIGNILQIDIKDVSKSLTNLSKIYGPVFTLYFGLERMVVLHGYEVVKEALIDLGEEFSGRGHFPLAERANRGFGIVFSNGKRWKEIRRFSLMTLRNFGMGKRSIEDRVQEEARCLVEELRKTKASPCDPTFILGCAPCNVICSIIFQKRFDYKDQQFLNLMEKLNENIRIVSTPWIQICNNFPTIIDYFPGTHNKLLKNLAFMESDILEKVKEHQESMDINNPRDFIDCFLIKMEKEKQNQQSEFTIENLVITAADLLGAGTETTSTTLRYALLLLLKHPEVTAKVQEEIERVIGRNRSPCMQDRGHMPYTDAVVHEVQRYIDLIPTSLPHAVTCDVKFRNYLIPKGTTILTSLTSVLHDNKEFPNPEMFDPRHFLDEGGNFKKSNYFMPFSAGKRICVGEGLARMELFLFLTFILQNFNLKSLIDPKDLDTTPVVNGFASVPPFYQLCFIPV
% is scaled to controls: 0 for no effect and ±100 for the full control effect.

AC50, active:
CN1CCN(c2cc(-c3ccccc3C(F)(F)F)ncn2)CC1 10 µM
S=C(NCCSCc1c(Cl)cccc1Cl)Nc1ccccc1 1.41 µM
Cc1ccc(C)c(NC(=O)NCc2ccc(Cl)cc2)c1 1.58 µM
O=C(CN1CCN(c2ncccn2)CC1)NCCC1=CCCCC1 4.47 µM
O=S(=O)(N/N=C\c1ccc2c(c1)OCO2)c1ccc(Cl)cc1 0.794 µM
O=C(CNC(=O)c1ccco1)OCc1c(F)cccc1Cl 15.8 µM
Cc1cc(NC(=O)Nc2ccc(F)cc2)no1 14.1 µM
C=C1C(=O)C=C2CN(C(=O)c3ccccc3)[C@@](Cc3ccc(OC)cc3)(C(=O)OC)[C@@H]12 20 µM
Fc1ccccc1OCCCCSc1ncccn1 3.98 µM
Cc1ccc(-n2nnnc2C(=Cc2ccc(N(C)C)cc2)c2nnnn2-c2ccc(C)cc2)cc1 1.26 µM
O=C(CSCc1ccccc1)Nc1cccc(C(=O)Nc2ccccc2C(=O)O)c1 11.2 µM
COCCCNC(=O)c1c(N)n(/N=C/c2ccccn2)c2nc3ccccc3nc12 10 µM
Oc1ccc(Cl)cc1Cc1cc(Cl)cc(Cc2cc(Cl)ccc2O)c1O 1.26 µM
O=C(Nc1nnc(C2CC2)s1)c1cc(S(=O)(=O)N2CCN(c3ccccc3)CC2)ccc1Cl 7.08 µM
Cc1ccc(S(=O)(=O)O[C@H]2C[C@@H](C(C)(C)C)CC[C@@H]2c2ccccc2)cc1 3.16 µM
CCCCNC(=S)NNC(=O)c1sccc1C 0.794 µM
CCCC(=O)NCCc1c2n(c3ccc(OC)cc13)Cc1ccccc1-2 0.398 µM
Cc1cccc(CNc2cc(-c3cccc(C#N)c3)ncn2)c1 6.31 µM
Cc1cc(Cn2cnc3c2C[C@@H](C(=O)O)N(C(=O)C(c2ccccc2)c2ccccc2)C3)ccc1N(C)C 1.58 µM
O=C1C(=O)N(c2cccc(Cl)c2)C(c2ccccc2[N+](=O)[O-])/C1=C(\O)c1ccccc1 (stereo unspecified) 20 µM
C[C@@](O)(CNS(=O)(=O)c1ccccc1)c1ccccc1 1 µM
O=C(Cc1ccc2c(c1)CCCC2)Nc1ccccc1Br 3.55 µM
COc1cccc(NC(=S)N(CCc2nc3cc(C)c(C)cc3[nH]2)Cc2cccnc2)c1 3.98 µM
CS(=O)(=O)Nc1cccc(-c2nc(Nc3ccc(F)cc3)c3ccccc3n2)c1 7.94 µM
COc1ccc(N(C(=O)COc2ccccc2OC)S(=O)(=O)c2ccc(C)cc2)cc1 5.01 µM
O=C(Oc1ccccc1)N1CCC[C@@]2(CCN(c3ccncc3)C2)C1 5.01 µM
COc1ccc(Oc2c(Cl)cnn(-c3ccccc3)c2=O)cc1 2.24 µM
O=S(=O)(c1ccccc1)N1CCC2(CCCN(c3ncccn3)C2)CC1 0.398 µM
CN(C)CCCN1c2ccc3ccccc3c2Sc2cccc(Cl)c21 5.01 µM
CCOC(=O)c1c(C(C)(C)C)oc2ccc(O)cc12 3.98 µM
O=[N+]([O-])c1c(NCCO)cc(Sc2nc3ccccc3s2)c2nonc12 2.51 µM
Cc1nc2ccccc2c(=O)n1NC(=O)c1ccccc1Cl 20 µM
Cc1ccc(C(=O)NC(=S)Nc2ccc(S(=O)(=O)N3CCN(C)CC3)cc2)cc1 15.8 µM
O=[N+]([O-])c1cccc(/C=N/Nc2cc(Cl)nc(-c3ccccc3)n2)c1 2 µM
CC(=O)Nc1cccc(C(=O)OCc2ccc(C(=O)Oc3ccc(Cl)cc3)cc2)c1 4.47 µM
COc1ccc(C(=O)NC(CO)c2nnc(SCc3ccc(Cl)c(Cl)c3)n2C)cc1 (stereo unspecified) 15.8 µM
Cc1ccc(OCCNC(=O)c2cncc(Br)c2)cc1C 6.31 µM
O=C(N/N=C/c1ccc(O)cc1)c1ccc(COc2cc(Cl)ccc2Cl)o1 4.47 µM
Cc1ccc(C(=O)Nc2ccccc2Oc2ccccc2)cc1[N+](=O)[O-] 3.16 µM
N=c1n(CCN2CCOCC2)c2ccccc2n1CC(=O)c1ccc(Cl)c(Cl)c1 6.31 µM
Nc1nc(Br)c2ccccc2c1-c1ccc(F)cc1 2.82 µM
CCOC(=O)c1c(-c2ccccc2)nc2c(C)cccn12 15.8 µM
Cc1c(C=O)c2ccccn2c1C(=O)c1ccncc1 1.78 µM
COc1ccc(CNc2nc(-c3c(C)noc3C)nc3ccccc23)c(OC)c1 3.16 µM
COc1ccc(/C=N/NC(N)=S)cc1OC(=O)c1cccc2ccccc12 2 µM
CC(C)COCC1CC2(CC(C)(c3csc(N)n3)OC2=O)C(=O)O1 (stereo unspecified) 15.8 µM
O=C(Nc1ccc(Cl)cc1)OCCn1nnnc1C(c1ccccc1Cl)N1CCOCC1 (stereo unspecified) 3.98 µM
CCOc1cc(C2CC(=O)c3c(ccc4ccccc34)N2)ccc1O (stereo unspecified) 5.01 µM

AC50, inactive:
CCC(=S)/C=C1\Sc2ccccc2N1CCCS(=O)(=O)O
C[C@H](C(=O)O)c1cccc(Oc2ccccc2)c1
COc1cc2cc3c4cc(OC)c(OC)cc4cc[n+]3c(C)c2cc1OC
CCC(=O)Nc1ccc(C(=O)CSc2nnc(-c3ccc(O)cc3)n2CC2CCCO2)cc1OC (stereo unspecified)
Cc1cnc(CNc2cc(-c3ccc(C(=O)N(C)C)cc3)ncn2)cn1
COC(=O)[C@H]1C[C@@H]1[C@H](NC(=O)c1cnccn1)c1ccccc1
O=C(O)[C@@H]1CCCNC1
COc1cc(OC)c(C2N(c3cc(C)on3)C(=O)C3CCCN32)cc1OC (stereo unspecified)
Brc1ccc([C@H]2CN3CCSC3=N2)cc1
Cc1cc(C2CCCCC2)n(O)c(=O)c1
Cc1cccc(-n2nnc3cnn(C)c3c2=O)c1
O=S(=O)(c1ccccc1)N1CCC2(CCN(Cc3nccs3)CC2)CC1
COc1ccc(NC(=O)CSc2nnc(C3CC3)n2N)cc1
CCCCN(C(=O)Nc1ccc(OCC)cc1)C1CCN(C(C)=O)CC1
c1cncc(-c2cc(NCc3cccs3)ncn2)c1
CC(C)NNC(=O)c1ccncc1
NCCNS(=O)(=O)c1cccc2cnccc12
O=C(O)[C@H]1CCCNC1
Cc1cccc(NC2=NC(=S)N(c3ccc(C(=O)O)cc3)C23CCCCC3)c1
C=C(NC(=O)C(=C)NC(=O)c1csc(C2=N[C@@H]3c4csc(n4)[C@@H]4NC(=O)c5csc(n5)[C@@H]([C@](C)(O)[C@H](C)O)NC(=O)[C@@H]5CSC(=N5)/C(=C/C)NC(=O)[C@@H]([C@H](C)O)NC(=O)c5csc(n5)[C@]3(CC2)NC(=O)[C@@H](C)NC(=O)C(=C)NC(=O)[C@@H](C)NC(=O)[C@@H]([C@@H](C)CC)N[C@H]2C=Cc3c([C@H](C)O)cc(nc3[C@@H]2O)C(=O)O[C@H]4C)n1)C(N)=O
O=C(O)/C=C/C(=O)Nc1ccccc1-c1ccccc1
OC[C@@H]1NC[C@@H](O)[C@H]1O
CCn1c(SC)nnc1C1CCN(S(=O)(=O)c2ccc(OC)cc2)CC1
COC(=O)CNC(=O)CCCCC(=O)NCC(=O)OC
COCCNc1nc(-c2ccccc2C)nc2ccccc12
COc1ccc(N2CCN(Cc3nc4c(c(=O)n(C)c(=O)n4C)n3CC(C)=O)CC2)cc1
CN(C)c1nc2c(c(=O)[nH]c(=O)n2C)n1Cc1ccccc1Br
Cc1ccc(COn2c(-c3ccc(Cl)cc3)nc3ccc([N+](=O)[O-])cc32)cc1
CCNC(=O)C1CC(=O)OC12CCCCC2 (stereo unspecified)
NC(=O)c1ccc(NC(=O)C2CCCO2)cc1 (stereo unspecified)
CCCn1nnnc1-c1cc(Cl)cc(Cl)c1
COCCn1c(=O)c(-c2ccc(F)cc2)nc2cnc(N(C)C)nc21
COc1ncc2nc(-c3cccc(C#N)c3)c(=O)n(CCC#N)c2n1
CC(C)NC(=O)N1CCC2(CC1)CCN(C(=O)c1cccn1C)CC2
Cn1c(=O)[nH]c(=O)c2c1nc(CN1CCOCC1)n2Cc1ccccc1

activity, negative = inhibition, inactive:
O=C(O)C[C@H]1OCC=C2C[N@@+]3([O-])CC[C@]45c6ccccc6N[C@@H]4[C@@H]1[C@H]2C[C@H]53 13.9% [at 11.4 µM]
O=c1[nH]c(SCc2c(Cl)c(Cl)c(Cl)c(Cl)c2Cl)nc(=S)[nH]1 -28.6% [at 11.4 µM]
O=C(O)CC[C@]1(C(=O)O)CCC(=O)c2ccccc21 22.5% [at 11.4 µM]
CC(C)CO/N=C1/C[C@@H](O)[C@@H](O)[C@@H]2[C@@H]3C(=O)N([C@@H](C)c4ccccc4)C(=O)[C@H]3CC[C@@H]12 7.13% [at 11.4 µM]
O=C(Nc1ccc(Nc2ccc3c(c2)C(=O)c2ccccc2C3=O)c2c1C(=O)c1ccccc1C2=O)c1ccccc1 -23.9% [at 11.4 µM]
COC(=O)[C@@H]1O[C@@H](c2c(OC)c(OC)c(C)c(OC)c2OC)[C@H](C)[C@@H](O)[C@@H]1C -37.9% [at 11.4 µM]
O=C(O)C[C@H](Cc1ccc2c(c1)OCO2)C(=O)O -29% [at 11.4 µM]
C/C(=N/O)[C@@H]1C[C@H](CC(=O)O)C1(C)C 23% [at 11.4 µM]
CCn1cc(C(=O)O)c(=O)c2cc(F)c(N3CCNCC3)nc21 -12% [at 25.6 µM]
C[n+]1ccccc1/C=N\O -8.91% [at 25.6 µM]
O=c1cc(CF)[nH]c(=S)[nH]1 16.1% [at 11.4 µM]
CC1(CCC(=O)OC2CCCCC2)OCCO1 -35.8% [at 11.4 µM]
COC(=O)[C@H](C)NC(=O)[C@@H](C)CO 35.5% [at 11.4 µM]
